Our source for the growth inhibition values is PubChem BioAssay (NCI).

This is part of a sample that, as a whole, favours compounds with a hit. Of some 79,000 tested, about 15% had one in any assay. Calls of active or inactive are those of the source. No stated cut-off is given here; in the data, active means growth inhibition above about 70%; inactive means the rest.

A short description of one test: NCI Yeast Anticancer Drug Screen. Data for the sgs1 mgt1 strain (AID 161).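 Further: 0% = growth of cultures given vehicle only.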 To be noted: S. cerevisiae sgs1 mgt1 strain, at 50.0 µM, stronger effect = higher value. In outline: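 Growth of a repair-deficient yeast mutant was monitored after compound treatment and expressed as inhibition relative to vehicle-treated cultures.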
With `O=C(O)c1c2c(cc3c1CC1(Cc4cc5c(cc4C1=O)CCC5)C3)CCC2` (centres undefined), the growth inhibition was 87.3% (active). Regarding `CSc1ncnc2ncn(C3OC(CO)C(O)C3O)c12` (centres undefined), the growth inhibition was 15.2% (inactive). Consider `CC1SC(=S)N(c2ccc(Cl)cc2)C1=O` (centres undefined), for which the growth inhibition was 45.5% (inactive). Turning to `CCOC(=O)C(C(C)=O)C1=C(Cl)C(=O)c2ccccc2C1=O` (centres undefined), the growth inhibition was 99.5% (active). In the case of `CC(C)(C)c1cc(C(O)(C(F)(F)F)C(F)(F)F)c(S)c(C(O)(C(F)(F)F)C(F)(F)F)c1`, the growth inhibition was 98.8% (active).

Consider `O=[N+]([O-])C1C(c2ccccc2)CC=CC1N1CCCC1` (centres undefined), for which the growth inhibition was 98% (active).

On to `COc1ccc2nc3cc(Cl)ccc3c(NCCNc3c4ccc(Cl)cc4nc4ccc(OC)cc34)c2c1`, for which the growth inhibition was 96.2% (active). On the same count and under the same terms, for `CCN(CC)CCNc1nc(N)c2nc(-c3ccccc3)c(-c3ccccc3)nc2n1` the value was 90.5% (active); for `CC(=O)OCC(=O)[C@@]1(O)CC[C@H]2[C@@H]3CCC4=CC(=O)C=C[C@]4(C)[C@@]3(F)[C@@H](O)C[C@@]21C`, 17.4% (inactive); for `O=Cc1cc(S(=O)(=O)c2ccc(O)c(C=O)c2)ccc1O`, 98.8% (active). Take `OCc1cccc2c1Oc1ccccc1S2`: the growth inhibition is -10.3% (inactive). Take `O=C(CCN1CCCC1)c1ccc(Oc2ccc(F)cc2)cc1`: the growth inhibition was 47.2% (inactive). In the case of `Cc1ccccc1N1CCN(c2c3c(nc4ccccc24)CCCCC3)CC1`, the growth inhibition is 97.2% (active). `CNC(Cc1ccccc1)c1ccc(OC)c2ccccc12` (centres undefined): the growth inhibition was 14.8% (inactive). On to `CCCCN(CCCC)Cc1ccc(NC(C(=O)c2ccccc2)c2ccccc2)cc1` (centres undefined), for which the growth inhibition is 93.8% (active).

On to `CCS(=O)(=O)/C=C(\C#Cc1ccccc1)c1ccccc1`, for which the growth inhibition is 83.7% (active). As to `CN(C)c1c([N+](=O)[O-])cc(N2C(=O)C=CC2=O)cc1[N+](=O)[O-]`, the growth inhibition was 93.8% (active). Regarding `CNC(=N)c1ccc(NC(=N)c2ccc(NC(=O)c3ccc(C(=O)Nc4ccc(C(=N)Nc5ccc(C(=N)NC)cc5)cc4)cc3)cc2)cc1`, the growth inhibition was 53.8% (inactive). As to `O=[N+]([O-])c1ccc(-c2nc3ccc(F)cc3[nH]2)o1`, the growth inhibition is 99.7% (active). `CCCCCCC(=O)CC(SCCN)c1ccccc1Cl` (centres undefined): the growth inhibition was 99.2% (active).

As for `O=C(CC(c1ccccc1Cl)C(C(=O)O)c1ccccc1)c1ccccc1` (centres undefined), the growth inhibition was 92.5% (active). As for `CC([N+](=O)[O-])C1(O)C(=O)c2cccc3cccc1c23` (centres undefined), the growth inhibition was 42.2% (inactive). For the molecule `CC(=O)N(C1=C(Cl)C(=O)c2ccccc2C1=O)c1ccc(Cl)cc1`, the growth inhibition is 99.2% (active). Same read-out and setting: for `CCOC(=N)CCCSSc1ccc(N=[N+]=[N-])cc1` the value was 99% (active).

The next test is described as follows: NCI Yeast Anticancer Drug Screen. Data for the cln2 rad14 strain (AID 165).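 Further: 0% = growth equal to vehicle treated cultures.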 The note with it: S. cerevisiae cln2 rad14 strain, at 5.0 µM (retest, dose inferred, filed as 0.5), stronger effect = higher value. In outline: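 Readout is yeast growth inhibition versus vehicle-treated controls, using a strain with cln2 and rad14 alterations exposed to compound.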
Consider `COC(=O)[C@H]1O[C@H]1c1ccncc1`, for which the growth inhibition is -1% (inactive).

For the molecule `O=[N+]([O-])c1ccc(NSc2ccccc2)cc1`, the growth inhibition was 21% (inactive). Regarding `OCCOCCO[P+]1(OCCOCCO)n2c3ccc2C(c2ccccc2)=C2C=CC(=N2)C(c2ccccc2)=c2ccc(n21)=C(c1ccccc1)C1=NC(=C3c2ccccc2)C=C1`, the growth inhibition was 97% (active).

Turning to `NCCSC1(O)C(=O)c2ccccc2-c2ccccc21` (centres undefined), the growth inhibition was -14% (inactive). As for `C/C=C(\C)C(=O)O[C@@H]1CC(C)(C)CC2C3=CCC4[C@]56CC[C@](O)(OC5)C(C)(C)C6CC[C@@]4(C)C3(C)CC[C@]21C(=O)O` (some centres undefined), the growth inhibition is 73% (active). The same measure, in the same setting: for `CSC(=S)NN=C1CCCCC1` the value was 9% (inactive); for `O=C1c2ccccc2C(O)(C#Cc2ccccc2)c2cnccc21` (centres undefined), -11% (inactive).

Regarding `CCCCCC(CCCCC)C(=O)O`, the growth inhibition was -11% (inactive).

`CC(C)(N=Nc1ccc([N+](=O)[O-])cc1)[N+](=O)[O-]`: the growth inhibition was 15% (inactive).

Take `CCCCCCCCCCCCCC(=O)N1CCOCC1`: the growth inhibition is -1% (inactive). For the molecule `CCOc1ccccc1-c1nc2c(s1)C(=O)c1ccccc1C2=O`, the growth inhibition was 52% (inactive). As for `c1ccc2c(c1)C[n+]1ccc3ccccc3c1-c1c3ccccc3cc[n+]1C2`, the growth inhibition was 1% (inactive). Take `Nc1cc2c(c[n+](CCCCCCCCCC[n+]3cc4c5ccccc5c(N)cc4c4ccccc43)c3ccccc23)c2ccccc12`: the growth inhibition is 16% (inactive). Still for that read-out and setting: for `Cc1ccc(N=C(N)NN=C(c2ccc(Cl)cc2)c2ccc(Cl)cc2)cc1` the value was 8% (inactive). Regarding `O/N=C(/C[n+]1csc2ccccc21)c1ccccc1`, the growth inhibition was -6% (inactive).

Consider `COc1ccc(C2Oc3c(cccc3OC)C=C2[N+](=O)[O-])cc1` (centres undefined), for which the growth inhibition was 12% (inactive). Take `O=C(O)c1c2c(cc3c1CC1(Cc4cc5c(cc4C1=O)CCC5)C3)CCC2` (centres undefined): the growth inhibition was 37% (inactive). Still for that read-out and setting: for `CSc1ncnc2ncn(C3OC(CO)C(O)C3O)c12` (centres undefined) the value was 2% (inactive); for `CC1SC(=S)N(c2ccc(Cl)cc2)C1=O` (centres undefined), 3% (inactive); for `CCOC(=O)C(C(C)=O)C1=C(Cl)C(=O)c2ccccc2C1=O` (centres undefined), 77% (active). For `CC(C)(C)c1cc(C(O)(C(F)(F)F)C(F)(F)F)c(S)c(C(O)(C(F)(F)F)C(F)(F)F)c1`, the growth inhibition was 16% (inactive). For `O=[N+]([O-])C1C(c2ccccc2)CC=CC1N1CCCC1` (centres undefined), the growth inhibition was -2% (inactive).

Consider `COc1ccc2nc3cc(Cl)ccc3c(NCCNc3c4ccc(Cl)cc4nc4ccc(OC)cc34)c2c1`, for which the growth inhibition was 37% (inactive). Same read-out and setting: for `CCN(CC)CCNc1nc(N)c2nc(-c3ccccc3)c(-c3ccccc3)nc2n1` the value was -1% (inactive); for `CC(=O)OCC(=O)[C@@]1(O)CC[C@H]2[C@@H]3CCC4=CC(=O)C=C[C@]4(C)[C@@]3(F)[C@@H](O)C[C@@]21C`, -6% (inactive); for `O=Cc1cc(S(=O)(=O)c2ccc(O)c(C=O)c2)ccc1O`, 23% (inactive). In the case of `OCc1cccc2c1Oc1ccccc1S2`, the growth inhibition was -5% (inactive). Still for that read-out and setting: for `O=C(CCN1CCCC1)c1ccc(Oc2ccc(F)cc2)cc1` the value was 34% (inactive); for `Cc1ccccc1N1CCN(c2c3c(nc4ccccc24)CCCCC3)CC1`, -3% (inactive). Same read-out and setting: the result for `CNC(Cc1ccccc1)c1ccc(OC)c2ccccc12` (centres undefined) reads -1% (inactive); that for `CCCCN(CCCC)Cc1ccc(NC(C(=O)c2ccccc2)c2ccccc2)cc1` (centres undefined), -1% (inactive); that for `CCS(=O)(=O)/C=C(\C#Cc1ccccc1)c1ccccc1`, 12% (inactive). With `CN(C)c1c([N+](=O)[O-])cc(N2C(=O)C=CC2=O)cc1[N+](=O)[O-]`, the growth inhibition was 50% (inactive). On to `CNC(=N)c1ccc(NC(=N)c2ccc(NC(=O)c3ccc(C(=O)Nc4ccc(C(=N)Nc5ccc(C(=N)NC)cc5)cc4)cc3)cc2)cc1`, for which the growth inhibition is 47% (inactive). On the same count and under the same terms, the result for `O=[N+]([O-])c1ccc(-c2nc3ccc(F)cc3[nH]2)o1` reads 34% (inactive). Turning to `CCCCCCC(=O)CC(SCCN)c1ccccc1Cl` (centres undefined), the growth inhibition was 12% (inactive).

`O=C(CC(c1ccccc1Cl)C(C(=O)O)c1ccccc1)c1ccccc1` (centres undefined): the growth inhibition is 6% (inactive). In the case of `CC([N+](=O)[O-])C1(O)C(=O)c2cccc3cccc1c23` (centres undefined), the growth inhibition is 4% (inactive). Consider `CC(=O)N(C1=C(Cl)C(=O)c2ccccc2C1=O)c1ccc(Cl)cc1`, for which the growth inhibition is 95% (active). As to `CCOC(=N)CCCSSc1ccc(N=[N+]=[N-])cc1`, the growth inhibition is -7% (inactive).
